# Measurements from PubChem BioAssay AID2316 (Broad Institute, 2010).
# In all, about 29,000 compounds went through this assay and fewer than 10 were called active. Only a sample is shown. Values without a mark were called inactive. How the calls were made is not given here.
# Test: activators reversing PD-1 mediated T-cell inhibition, primary screen, luminescence, primary human CD4 T cells, PD-L1 beads (AID 2316);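 further: 0% = median vehicle wells and 100% = positive control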
# Details: CellTiter-Glo 96 h, active compounds read high
row,SMILES,activation [%]
1,O=C(Nc1cccs1)N1CCN(C(=O)C2CCCO2)CC1 (stereo not drawn),-0.0221
2,Cc1ccc(NC(=O)CSc2nnc(C)n2-c2ccc(F)cc2)cc1Cl,0.0225
3,COc1ccc(S(=O)(=O)Nc2cccc3c2O[C@@H](CN(C)C(=O)Nc2ccccc2)[C@@H](C)CN([C@@H](C)CO)C3=O)cc1,-2.12
4,C[C@@H]1CN([C@@H](C)CO)C(=O)c2cc(NS(C)(=O)=O)ccc2O[C@@H]1CN(C)C(=O)Nc1ccc(F)cc1,2.2
5,O=C1c2ccccc2S(=O)c2ccccc2S(=O)(=O)N1Cc1ccccc1 (stereo not drawn),-5.99
6,Cc1ccc(Cl)cc1NC(=O)CN(c1cccc(Cl)c1C)S(C)(=O)=O,-5.55
7,CS(=O)(=O)N(CC(=O)Nc1ccc2ccccc2c1)c1cc(Cl)c(Cl)cc1Cl,1.79
8,COc1ccc(S(=O)(=O)N(C)C[C@H]2Oc3ccc(NS(=O)(=O)c4ccc(F)cc4)cc3C(=O)N([C@H](C)CO)C[C@H]2C)cc1,1.51
9,COc1ccc(NC(=O)Nc2ccc3c(c2)C(=O)N([C@H](C)CO)C[C@@H](C)[C@H](CN(C)Cc2ccccc2)O3)cc1,-0.421
10,C[C@H]1CN([C@@H](C)CO)C(=O)c2cc(NS(C)(=O)=O)ccc2O[C@H]1CN(C)C(=O)Nc1ccc(C(F)(F)F)cc1,0.226
11,O=C(NCc1ccccn1)C1CC(c2cccc(Br)c2)=NO1 (stereo not drawn),1.86
12,C[C@H](CO)N1C[C@H](C)[C@@H](CN(C)S(C)(=O)=O)Oc2c(NC(=O)c3ccc(-c4nccs4)cc3)cccc2C1=O,0.392
13,COc1ccc(C(=O)CSc2nc3ccc(OC)cc3[nH]2)cc1,0.352
14,Cc1noc(C)c1NC(=O)Nc1ccc2c(c1)C(=O)N([C@@H](C)CO)C[C@H](C)[C@H](CN(C)CC1CCCCC1)O2,1.03
15,C[C@@H]1CN([C@H](C)CO)C(=O)Cc2cc(NS(=O)(=O)c3ccc(F)cc3)ccc2O[C@H]1CN(C)C,2.25
16,CS(=O)(=O)N(CC(=O)Nc1cc(Cl)ccc1Cl)c1ccc(Oc2ccccc2)cc1,0.0184
17,Cc1ccc(S(=O)(=O)Nc2ccc3c(c2)C(=O)N([C@H](C)CO)C[C@H](C)[C@H](CN(C)Cc2ccc(C(=O)Nc4ccccc4N)cc2)OCCCC[C@@H](C)O3)cc1,-0.831
18,O=C(Nc1ccccc1Cl)c1ccccc1S(=O)(=O)c1ccccc1[N+](=O)[O-],1.95
19,CS(=O)(=NS(=O)(=O)c1ccc(OC(F)(F)F)cc1)c1ccc(Cl)cc1 (stereo not drawn),0.43
20,O=C1OC(c2ccc(-c3ccccc3)cc2)=N/C1=C\c1ccco1,1.56
21,C/C=C/c1ccc(OCCCSc2nc(C)cc(=O)[nH]2)c(OC)c1,2.94
22,C[C@H]1CN([C@@H](C)CO)C(=O)Cc2cc(NC(=O)Nc3ccc4c(c3)OCO4)ccc2O[C@H]1CN(C)Cc1ccc(C(=O)Nc2ccccc2N)cc1,-2.39
23,C[C@@H]1CCCCO[C@@H](CN(C)C(=O)C2CCCCC2)[C@@H](C)CN([C@H](C)CO)C(=O)c2cc(NC(=O)c3ccccc3)ccc2O1,-1.83

row,SMILES,activation [%]
1,N#Cc1cc2c(nc1SCC(=O)Nc1ccccc1C(F)(F)F)CCCCC2,1.79
2,Cc1noc(C)c1NC(=O)Nc1cccc2c1O[C@@H](CN(C)C(=O)Nc1ccc(C(F)(F)F)cc1)[C@@H](C)CN([C@@H](C)CO)C2=O,-0.0327
3,C[C@H](CO)N1C[C@H](C)[C@H](CN(C)S(C)(=O)=O)Oc2ccc(NC(=O)CCCN(C)C)cc2C1=O,0.789
4,C[C@H](CO)N1C[C@H](C)[C@H](CN(C)CC2CCCCC2)Oc2ccc(NC(=O)CCCCCC(=O)Nc3ccccc3N)cc2CC1=O,-0.694
5,Cc1cccc(NC(=O)CSc2nc3c(cc2C#N)CCCCC3)c1,-3.01
6,O=C(CSc1nnc(-c2ccccc2)c(-c2ccccc2)n1)Nc1ccccc1,1.51
7,C[C@H]1CN([C@@H](C)CO)C(=O)c2cc(NC(=O)Cn3cnnn3)ccc2O[C@@H]1CN(C)CC1CCCCC1,1.73
8,CCCC1CCC(c2ccc(OC(=O)c3ccco3)cc2)CC1 (stereo not drawn),-0.337
9,CC(=O)c1c(C)nn(CC(O)COc2ccc3cc(Br)ccc3c2)c1C (stereo not drawn),-6.98
10,O=C(Nc1ccc(C(=O)OCc2cccc(C(=O)c3ccccc3)c2)cc1)c1ccccc1,-0.837
11,O=C(CSc1n[nH]c(-c2ccncc2)n1)Nc1ccccc1F,2.95
12,Cc1ccc(NC(=O)CN2C(=O)/C(=C\c3ccccc3)SC2=S)cc1,1.06
13,COC(=O)C1=C(C)NC2=C(C(=O)CC(C)(C)C2)C1c1ccncc1 (stereo not drawn),-0.541
14,C[C@@H]1CN([C@@H](C)CO)C(=O)c2cccc(NS(=O)(=O)c3cccs3)c2O[C@@H]1CN(C)CC1CC1,1.15
15,C[C@@H]1CN([C@H](C)CO)C(=O)c2cccc(NC(=O)Nc3ccccc3)c2O[C@H]1CN(C)S(C)(=O)=O,0.424
16,C[C@H]1CN([C@@H](C)CO)C(=O)Cc2cc(NC(=O)Nc3cccc4ccccc34)ccc2O[C@@H]1CN(C)S(=O)(=O)c1cn(C)cn1,-0.329
17,CC(C)Cc1ccc(/C=C/C(=O)N2CCCC2)cc1,-1.3
18,C[C@H]1CN([C@@H](C)CO)C(=O)c2cccc(NC(=O)C3CC3)c2O[C@@H]1CN(C)S(=O)(=O)c1ccc(F)cc1,-0.218
19,COc1ccc(CN(C)C[C@H]2Oc3c(NS(=O)(=O)c4ccc(C)cc4)cccc3C(=O)N([C@@H](C)CO)C[C@@H]2C)cc1,-1.26
20,COc1ccc(CN(C)C[C@@H]2Oc3ccc(NS(=O)(=O)c4ccc(F)cc4)cc3C(=O)N([C@@H](C)CO)C[C@@H]2C)cc1,-1.17
21,N#Cc1c(SCC(=O)Nc2ccc(F)cc2Cl)nc2c(c1C(F)(F)F)CCCCC2,0.417
22,CC(=O)NCCc1nc2cc(NC(=O)c3ccccc3)ccc2n1C,2.35
23,C[C@@H]1CN([C@@H](C)CO)C(=O)c2cc(NC(=O)CCCN(C)C)ccc2O[C@@H]1CN(C)Cc1ccncc1,0.414

row,SMILES,activation [%]
1,CCOc1ccc(NC(=O)C(C)Sc2nnc(C)n2-c2ccccc2)cc1 (stereo not drawn),-0.74
2,C[C@@H]1CCCCO[C@@H](CN(C)C(=O)NC2CCCCC2)[C@@H](C)CN([C@H](C)CO)C(=O)c2cc(NC(=O)CCC(F)(F)F)ccc2O1,-0.155
3,COc1cc(OC)cc(C(=O)N2CCN=C2c2ccccc2)c1,0.604
4,C[C@@H]1CN([C@@H](C)CO)C(=O)c2cc(NC(=O)Cc3ccccc3)ccc2O[C@H]1CN(C)Cc1ccc(Cl)c(Cl)c1,-0.482
5,Cc1ccccc1N=C(N)N=C(N)N,-0.656
6,C[C@@H]1CCCCO[C@H](CN(C)C(=O)C2CCCCC2)[C@@H](C)CN([C@H](C)CO)C(=O)c2cc(NC(=O)C3CCCCC3)ccc2O1,-3.28
7,CC(=O)c1cccc(NC(=O)CN(C)S(=O)(=O)c2ccc3ccccc3c2)c1,0.81
8,COc1ccccc1-n1c(N)cc(=O)nc1SCC(=O)Nc1ccc(Br)cc1,1.16
9,C[C@H](CO)N1C[C@H](C)[C@H](CN(C)S(=O)(=O)c2cccs2)Oc2ccc(NC(=O)Nc3ccccc3)cc2C1=O,-1.39
10,Cc1ccc(-c2noc(CSc3nnc(-c4cccs4)n3C)n2)cc1,0.512
11,Cc1ccc(C)c(OCC(=O)Nc2ccccc2C#N)c1,-3.9
12,COc1ccc(S(=O)(=O)N(C)C[C@@H]2Oc3ccc(NS(=O)(=O)c4ccc(Cl)cc4)cc3C(=O)N([C@H](C)CO)C[C@H]2C)cc1,-2.88
13,O=C(OCC1OC(Oc2ccc(O)cc2COC(=O)C2(O)C(O)CCC(O)C2O)C(O)C(O)C1O)c1ccccc1 (stereo not drawn),-1.74
14,C[C@@H]1CN([C@@H](C)CO)C(=O)c2cccc(NS(=O)(=O)c3ccc(Cl)cc3)c2O[C@@H]1CN(C)C(=O)Nc1ccccc1,-0.568
15,C[C@@H]1CN([C@H](C)CO)C(=O)Cc2cc(NC(=O)Cn3cnnn3)ccc2O[C@H]1CN(C)Cc1ccc(Cl)c(Cl)c1,1.08
16,C[C@@H]1CN([C@@H](C)CO)C(=O)c2cccc(NS(=O)(=O)c3ccc(F)cc3)c2O[C@@H]1CN(C)Cc1ccc(C(=O)O)cc1,1.83
17,C[C@H]1CN([C@@H](C)CO)C(=O)c2cc(NS(=O)(=O)c3cccs3)ccc2O[C@@H]1CN(C)C(=O)Nc1cccc2ccccc12,-0.392
18,COc1ccc(NC(=O)Nc2ccc3c(c2)CC(=O)N([C@H](C)CO)C[C@H](C)[C@H](CN(C)Cc2ccncc2)O3)cc1,0.119
19,CC(=O)Nc1ccc(Nc2c3c4c(cccc4[nH]c2=O)C(=O)c2ccccc2-3)cc1,-3.04
20,Cc1noc(C)c1S(=O)(=O)Nc1ccc2c(c1)CC(=O)N([C@@H](C)CO)C[C@H](C)[C@@H](CN(C)S(=O)(=O)c1cn(C)cn1)O2,1.24
21,C[C@H]1CN([C@@H](C)CO)C(=O)c2cccc(NS(=O)(=O)c3ccc(F)cc3)c2O[C@@H]1CN(C)C,0.422
22,Cc1ccc(S(=O)(=O)Nc2ccc3c(c2)C(=O)N([C@H](C)CO)C[C@H](C)[C@H](CN(C)S(C)(=O)=O)O3)cc1,0.318
